Bioassay records: PubChem BioAssay, National Center for Advancing Translational Sciences (NCATS)
Eya2 phos inh = Eya2 (human) phosphatase inhibition; AID 488837; Potency, µM (highest dose often 76.9 µM), without a hit: top-dose activity, negative = inhibition, usual class: inhibitors; recombinant Eya2, OMFP fluorescence dephosphorylation (OMFP is methylfluorescein phosphate); 330,000 tested, 0.006% active; O00167; also: potency is read from the fitted curve at half-maximal effect
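Eya2 (0.2 uM) preincubated 10 min at ambient with compound, then OMFP substrate added at 50 uM; 10 min reaction in 50 mM HEPES pH 7.5, 50 mM NaCl, 5 uM MgCl2, 0.05% BSA, 1 mM DTT. Fluorescence read at Ex 485/Em 525 nm.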
GALK inh = galactokinase (human) inhibition; Purified GALK, Kinase-Glo residual ATP luminescence; Potency, µM (series often up to 57.5 µM), for inactives: at the top dose activity change, negative = inhibition, most hits filed as inhibitors; 270,000 tested, 0.007% active; also: potency is read from the fitted curve at half-maximal effect
Target sequence (P51570 whole entry, looked up): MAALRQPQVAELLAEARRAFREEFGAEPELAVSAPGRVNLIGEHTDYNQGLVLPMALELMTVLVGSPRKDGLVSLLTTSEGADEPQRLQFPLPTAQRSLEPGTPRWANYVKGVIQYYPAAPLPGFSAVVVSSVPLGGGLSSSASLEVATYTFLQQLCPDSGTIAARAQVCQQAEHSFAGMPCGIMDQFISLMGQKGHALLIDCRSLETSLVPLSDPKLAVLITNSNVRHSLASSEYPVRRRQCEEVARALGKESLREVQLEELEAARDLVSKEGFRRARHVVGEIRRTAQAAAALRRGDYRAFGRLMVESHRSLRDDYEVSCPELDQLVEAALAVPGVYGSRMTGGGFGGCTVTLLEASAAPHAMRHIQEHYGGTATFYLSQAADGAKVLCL
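Galactose (100 uM) and ATP (35 uM) were turned over by 5 nM GALK for 1 h at RT. Kinase-Glo Plus then converted the remaining ATP into a luminescent signal.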
CtBP-E1A inh = inhibitors of CtBP/E1A interaction; activity change, % (concentration not given with the values); 340,000 tested, 0.49% active; AID 651724; AlphaScreen GST-E1A/His-CtBP binding, 1536-well; hits give low values; in the data active = activity change below about -65%; inconclusive = mostly about -30% to -63%
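Protein mix (5X: 125 nM each GST-E1A, His-CtBP) was incubated with pinned compound 2 h at 37 deg C in dark, in 50 mM Tris pH 8.0 buffer with 300 mM NaCl. Glutathione donor and nickel acceptor beads followed; AlphaScreen signal read after 1 h.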
TrxR1 substrate = is turned over as a substrate by rat TrxR1; 390,000 tested, 0.01% active; purified TrxR1 substrate turnover, NADPH consumption readout; AID 588456; O89049; Potency, µM (highest dose often 114 µM), inactives show top-dose activity change, negative = substrate turnover; also: potency is read from the fitted curve at half-maximal effect; nearly all actives have a fitted effect of over 50% in size
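Rat TrxR1, dispensed at 90 nM, was prereduced with 400 uM NADPH (final) for 5 min at ~22 deg C, then incubated with compound 15 min before 400 uM selenite. A first-read NADPH fluorescence drop versus no-compound background flagged substrates.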
TrxR1 inh = rat TrxR1 inhibition | recombinant rTrxR1, NADPH fluorescence consumption, selenite substrate | AID 588453 | Potency, µM (doses to about 114 µM), without a hit: at the top dose activity change, negative = inhibition, actives largely listed as inhibitors | O89049 | 390,000 tested, 1% active; also: potency is read from the fitted curve at half-maximal effect; nearly all actives have a fitted effect of over 65% in size
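Rat TrxR1 (90 nM in the dispensed reagent) was pre-reduced with 400 uM NADPH for 5 min at room temperature, then incubated with compound for 15 min. After 400 uM selenite was added, NADPH fluorescence (Ex 340/Em 450 nm) was followed for 8 min.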
Six1-Eya2 blk = blocks human Six1 binding to Eya2 | AID 651725 | Q15475+O00167 | AlphaScreen GST-Six1/His-Eya2 binding, biochemical; hits give low values | 360,000 tested, 0.56% active | activity change, % (concentration not given with the values); in the data active = activity change below about -65%; inconclusive = mostly about -30% to -63%
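GST-Six1 + His-Eya2 (5X stock: 250/500 nM); Tris pH 8.0, 300 mM NaCl, 0.05% BSA, 0.02% Tween 20; GSH donor/Ni acceptor beads; 1 h 37 °C dark; AlphaScreen readout.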
Active calls of the source: *; [ ] = another dose, or the depositor's remark. Shown are actives, neighbours in structure and some others; about 1.5% of the full set was active somewhere. Unless noted, calls follow the shape of the dose curve; as a rule, active = well fitted curve in the direction sought with a large enough effect; inconclusive = small, poorly fitted or top-dose-only effect, or another doubt; inactive = no such curve, though single readings can be large; an effect the other way counts as inactive or inconclusive. % is scaled to controls: 0 for no effect and ±100 for the full control effect.

Results for Cc1cc2c(C)cc(=O)[nH]c2cc1NC(=O)CCl ?
Eya2 phos inh: -8%; GALK inh: 4%; CtBP-E1A inh: -6; TrxR1 substrate: 2%; TrxR1 inh: 20µM*; Six1-Eya2 blk: 7

Results for O=C(Nn1cc(C(=O)Nc2ccccc2F)c2ccccc2c1=O)c1cnccn1 ?
Eya2 phos inh: 16%; GALK inh: 0%; CtBP-E1A inh: inconclusive; TrxR1 substrate: 7%[57.1 µM]; TrxR1 inh: 14%[57.1 µM]; Six1-Eya2 blk: -78*

What do the screens show for `CCN(C(=O)c1cn(CC)c(=O)c2cc(OC)c(OC)cc12)c1ccccc1F`?
TrxR1 substrate: 4%[2.29 µM]; TrxR1 inh: -3%

How did O=C1CNC(=O)/C1=C/c1ccc(O)cc1 do in these assays?
Eya2 phos inh: -5%; GALK inh: -4%; CtBP-E1A inh: -13; TrxR1 substrate: inconclusive; TrxR1 inh: 20µM*; Six1-Eya2 blk: 7

What do the screens show for `CCCN(CCC)C1=N/C(=C\c2ccco2)C(=O)N1c1ccccc1`?
Eya2 phos inh: 3%; GALK inh: 0%; CtBP-E1A inh: 14; TrxR1 substrate: -10%; TrxR1 inh: 25µM*; Six1-Eya2 blk: 19

What do the screens show for `O=C(Cn1c(=O)nc(-c2ccccc2F)c2cc(Cl)ccc21)N1CCN(c2ccccc2F)CC1`?
TrxR1 substrate: -4%[57.1 µM]; TrxR1 inh: 7%[57.1 µM]

Results for Cc1ccc(NC(=O)C2CCCN2S(=O)(=O)c2ccc3c(c2)C(C)(C)C(=O)N3C)cc1 (stereo not given) ?
TrxR1 substrate: 3%; TrxR1 inh: 14%

Results for O=C(CSc1ccc(-c2ccccn2)nn1)NCc1ccc(F)cc1 ?
Eya2 phos inh: -4%; GALK inh: -3%; CtBP-E1A inh: -66*; TrxR1 substrate: 5%[57.1 µM]; TrxR1 inh: 15%[57.1 µM]; Six1-Eya2 blk: -81*

How did NC(Cc1ccc(Cl)cc1)c1csc(Nc2cc(NCCCO)ncn2)n1 (stereo not given) do in these assays?
CtBP-E1A inh: -78*; Six1-Eya2 blk: -70*

How did CCOC(=O)c1[nH]c2ccccc2c1NC(=O)c1ccccc1OCC do in these assays?
TrxR1 substrate: -9%; TrxR1 inh: -9%

What do the screens show for `CCCN(CCC)C(=O)c1cc([N+](=O)[O-])cc2c1-c1ccc([N+](=O)[O-])cc1C2=C(C#N)C#N`?
Eya2 phos inh: -10%; GALK inh: -2%; TrxR1 substrate: -8%; TrxR1 inh: 13µM*; Six1-Eya2 blk: -10

What do the screens show for `Cc1ccnc2c1ccc1cccnc12`?
Eya2 phos inh: -19%; CtBP-E1A inh: -92*; TrxR1 substrate: 5%[57.1 µM]; TrxR1 inh: 0%[57.1 µM]; Six1-Eya2 blk: -81*

What do the screens show for `CC(=O)c1ccc(OC(=O)CCc2nc3ccccc3s2)cc1`?
Eya2 phos inh: -7%; GALK inh: 3%; CtBP-E1A inh: -7; TrxR1 substrate: 4%[57.1 µM]; TrxR1 inh: inconclusive; Six1-Eya2 blk: -12

What do the screens show for `O=C(Nc1nccs1)c1ccccn1`?
Eya2 phos inh: 1%; GALK inh: 1%; CtBP-E1A inh: inconclusive; TrxR1 substrate: 0%; TrxR1 inh: 20%; Six1-Eya2 blk: -87*

What do the screens show for `COc1ccc2cc([S+]([O-])Cc3ncc(C)c(OC)c3C)nc2c1`?
Eya2 phos inh: 16%; TrxR1 substrate: 7%[57.1 µM]; TrxR1 inh: 13%[57.1 µM]

What do the screens show for `COc1ccc(C2c3c(oc4ccccc4c3=O)C(=O)N2CCCN2CCOCC2)cc1` (stereo not given)?
CtBP-E1A inh: 0; TrxR1 substrate: 3%; TrxR1 inh: 35µM*; Six1-Eya2 blk: 0

Results for COc1ccc(C(=O)/C=C/C(=O)N(CC(=O)NC2CCCCC2)Cc2ccccc2)c(O)c1 ?
Eya2 phos inh: 0%; GALK inh: 4%; CtBP-E1A inh: 8; TrxR1 substrate: 8%; TrxR1 inh: 3.2µM*; Six1-Eya2 blk: -1

Results for Cc1ccsc1C1NC(=O)c2c(sc3c2CCCC3)N1 (stereo not given) ?
Eya2 phos inh: 10%; GALK inh: 1%; CtBP-E1A inh: -9; TrxR1 substrate: 0%; TrxR1 inh: 45µM*; Six1-Eya2 blk: -12

What do the screens show for `CCCc1nc2sc3c(SCC(=O)NCc4ccco4)ncnc3c2c2c1CCC2`?
Eya2 phos inh: 4%; GALK inh: 11%; CtBP-E1A inh: inconclusive; TrxR1 substrate: 2%; TrxR1 inh: 45µM*; Six1-Eya2 blk: inconclusive

Results for CCc1c(C)sc(NC(=O)c2noc(C)c2[N+](=O)[O-])c1C#N ?
Eya2 phos inh: -18%; GALK inh: -1%; TrxR1 substrate: -9%; TrxR1 inh: 13µM*; Six1-Eya2 blk: -1

How did Cc1ccc(C)c(/C=C/C(=O)c2ccccc(=O)c2O)c1 do in these assays?
Eya2 phos inh: 2%; CtBP-E1A inh: 27; TrxR1 substrate: -15%; TrxR1 inh: 50µM*; Six1-Eya2 blk: -9

How did O=c1c(=O)n(-c2cccc(Cl)c2)ccn1Cc1cccc(F)c1 do in these assays?
TrxR1 substrate: -7%; TrxR1 inh: -16%

Results for O=C(CCl)N(c1ccccc1)c1ccccc1 ?
Eya2 phos inh: -1%; GALK inh: -5%; CtBP-E1A inh: 0; TrxR1 substrate: 9%[57.1 µM]; TrxR1 inh: inconclusive; Six1-Eya2 blk: -3

Results for O=C(c1ccccc1NS(=O)(=O)c1ccccc1[N+](=O)[O-])N1CCOCC1 ?
Eya2 phos inh: 1%; GALK inh: 0%; CtBP-E1A inh: 6; TrxR1 substrate: -15%; TrxR1 inh: -15%; Six1-Eya2 blk: 11

What do the screens show for `COc1ccc(N2CSC3=C(C#N)C(c4cc(OC)ccc4OC)CC(=O)N3C2)c(OC)c1` (stereo not given)?
Eya2 phos inh: 7%; GALK inh: 1%; CtBP-E1A inh: -5; TrxR1 substrate: 0%[57.1 µM]; TrxR1 inh: 14µM*; Six1-Eya2 blk: -13

What do the screens show for `CC1CCN(C(=O)COC(=O)/C=C/c2ccc([N+](=O)[O-])cc2)CC1`?
Eya2 phos inh: 12%; CtBP-E1A inh: inconclusive; TrxR1 substrate: 1%; TrxR1 inh: 1%; Six1-Eya2 blk: -7

How did Cc1ccc(-n2nc(C)c3c(C(F)(F)F)cc(-c4cccnc4)nc32)cc1C do in these assays?
TrxR1 substrate: 14%; TrxR1 inh: 14%
